23 molecules from PubChem BioAssay (NCI) can be followed below.

Compounds without any hit were thinned out: in the full panel of roughly 83,000, 20% have a hit.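 Single-concentration screen, 48 h exposure, 96-well plates. Endpoint: percent growth. Below 10 = active.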 Unmarked numbers belong to inactive results. Calls of active or inactive are those of the source.

The test system of the assay is SF-295 CNS. In words: NCI-60 one-dose screen, 48 h (100 = growth as untreated, 0 = no growth, -100 = all killed). The following applies: 10 µM unless noted.
For `O=C1N=C(N2CCOCC2)S/C1=C\c1cn(-c2ccccc2)nc1-c1ccccc1`, the growth is 48.4%.

`Cn1c(N2N=C(c3ccc(Cl)cc3)CC2c2ccccc2)nc(-c2ccccc2)c(C#N)c1=O` (stereo not drawn): the growth was 85.4%.

On to `O=C(O)CNC(=O)C1(N2C(=O)c3ccccc3C2=O)CCCC1`, for which the growth was 102%.

`c1ccc(CN=C(NCc2ccccc2)NCc2ccccc2)cc1`: the growth is 30%.

Consider `CN1CCN(CCCCCN=c2cc3c(=O)n(CCCCCN4CCN(C)CC4)c(=O)c4c(NCCCCCN5CCN(C)CC5)cc5c(O)n(CCCCCN6CCN(C)CC6)c(=O)c2c5c4-3)CC1`, for which the growth was 36.4%. The result for `Clc1ccc2c(c1)C(Br)c1cc(Cl)cc(Cl)c1-2` (stereo not drawn) reads 101%.

As for `CCCCCCCCCCCCC1CCCC(C)C1` (stereo not drawn), the growth was 90.1%. Take `CC(=O)Nc1cc2c3c(cccc3c1)-c1ccccc1-2`: the growth was 92.9%.

Consider `Nc1ccc2c(c1)C(=O)c1cc(Cl)c(Cl)cc1-2`, for which the growth is 105%. The result for `CCN(CC)c1ccc(/C=C/C(=O)c2cccc(NS(C)(=O)=O)c2)cc1` reads 47.5%; that for `Cc1ccc(OCC(=O)Nc2ccc(Oc3ccccc3)cc2)c([N+](=O)[O-])n1`, 89.5%.

Turning to `Cc1nn(-c2ccccc2)cc1/C=C1\SC(N2CCCCC2)=NC1=O`, the growth was 128%. For `COc1ccc(C2=NN(C(N)=S)C(c3ccc4c(c3)OCO4)C2)cc1` (stereo not drawn), the growth was -9.16% (active). The result for `COc1ccc(-c2c3c(N)nc(-c4ccncc4)nc3nc3c2c(C)nn3-c2ccccc2)cc1` reads 58.7%; that for `CCOC(=O)CCC(=O)O[C@H]1[C@H](O[C@@H]2[C@@H](C)[C@H](O[C@H]3C[C@@](C)(OC)[C@@H](O)[C@H](C)O3)[C@@H](C)C(=O)O[C@H](CC)[C@@](C)(O)[C@H](O)[C@@H](C)C(=O)[C@H](C)C[C@@]2(C)O)O[C@H](C)C[C@@H]1N(C)C`, 104%; that for `c1ccc(-c2oc(-c3ccccc3)c3ccccc23)cc1`, 102%. On to `O=[N+]([O-])c1cc([N+](=O)[O-])c(N2CCCC2)cc1NN=C(c1ccc(O)cc1)c1ccc(O)cc1`, for which the growth is 79.6%. The result for `O=C1Nc2ccc(C(=O)O)c(O)c2C1=O` reads 108%. The result for `O=c1c2c(=NCCCN3CCCC3)cc3c(=O)n(CCCN4CCCC4)c(=O)c4c(NCCCN5CCCC5)cc(c(O)n1CCCN1CCCC1)c2c4-3` reads -42.5% (active); that for `O=C(N/N=C/c1cccc([N+](=O)[O-])c1)c1ccc(Br)o1`, 111%. The result for `Nc1ccc2c(c1)Cc1cc(Cl)c(Cl)cc1-2` reads 50.1%; that for `Nc1ncnc2c1CN(Cc1ccccc1)CC2`, 105%. Turning to `CC[C@@H](C)/C=C(C)/C=C/C(O)=C1\C(=O)N[C@@H](Cc2ccc(OC(=O)[C@@](OC)(c3ccccc3)C(F)(F)F)cc2)C1=O`, the growth is 74.2%.
